PubChem BioAssay AID425 (Sanford-Burnham Center for Chemical Genomics, 2006)
“And” between values parts separate entries of the source, which are not always exact repeats. Equal values may be shown once. The campaign covered roughly 110,000 compounds. About 190 (0.17%) were called active. No stated cut-off is given here; in the data, active means inhibition above about 50%; inactive means the rest. Many of the other results were omitted from the sample, so actives are more common in it than they were. Entries with a potency or affinity are not part of this list. Some compounds were tested as several samples or in several runs, with calls that do not always agree.

Target: Dual specificity protein phosphatase 6 (Rattus norvegicus) (UniProt Q64346)
Experiment: inhibition of rat DUSP6 enzyme activity – biochemical, in vitro, primary screen (AID 425);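 further: plate controls were vehicle for no effect and reference inhibitor for full effect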
Conditions: recombinant MKP-3 phosphatase activity, fluorescence; at 20 µM; stronger effect = higher value

Dual specificity protein phosphatase 6 (Rattus norvegicus), sequence (Q64346 whole entry, looked up): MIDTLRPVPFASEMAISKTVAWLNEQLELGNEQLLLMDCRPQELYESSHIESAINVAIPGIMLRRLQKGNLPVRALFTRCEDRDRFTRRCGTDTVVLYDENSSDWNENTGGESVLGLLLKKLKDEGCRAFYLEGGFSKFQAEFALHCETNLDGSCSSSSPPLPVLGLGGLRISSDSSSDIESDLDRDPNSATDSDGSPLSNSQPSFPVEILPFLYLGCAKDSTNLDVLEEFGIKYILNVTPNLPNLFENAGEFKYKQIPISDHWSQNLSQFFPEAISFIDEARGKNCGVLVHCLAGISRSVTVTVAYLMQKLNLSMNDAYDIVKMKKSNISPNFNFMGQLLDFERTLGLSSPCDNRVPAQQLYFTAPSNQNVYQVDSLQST

inhibition, 55% (active) and 10.8% (inactive):
Cc1cc(C(=O)O)ccc1-n1c(C)ccc1C

inhibition, inactive:
CC(=O)N1CCC(C(=O)Nc2ccccc2)(N(Cc2ccccc2)C(=O)c2cccnc2)CC1 -4.2%
C=CCN1C(=O)/C(=C\c2ccc(-c3ccc([N+](=O)[O-])cc3)o2)C(=O)NC1=S 25.4%
O=C(CCCn1c(=O)c2sccc2n(Cc2ccc(F)cc2)c1=O)NCc1ccco1 -8.3%
O=C(c1ccco1)N1CCN(S(=O)(=O)c2ccc(Br)s2)CC1 -14.7%
CCN(CC)c1ccc(N=Cc2cccc(O)c2O)cc1 16.1%
CC1(C)CC(=O)c2nc(NC(=O)CSC(=O)c3ccccc3)sc2C1 0.6%
Cc1ccc(N2C(=O)NC(=O)/C(=C\c3ccc(I)o3)C2=O)cc1 5.4%
Brc1ccc(/C=N/n2c(-c3ccccc3)nnc2-c2ccccc2)cc1 -2.7%
CCOC(=O)C1=C(C)N=c2s/c(=C\c3ccc(OCC)cc3)c(=O)n2C1c1ccccc1 (stereo not drawn) 2.8%
Cn1c(-c2ccccn2)nc2ccccc21 1.2%
CN(C)CCCNC(=O)c1cccc(F)c1 -3.1%
O=[N+]([O-])c1ccc(C2Nc3ccc([N+](=O)[O-])cc3C3C=CCC32)cc1 (stereo not drawn) 6.6%
COc1ccc(C2(O)CC3CCC(C2)N3c2cc(C)nc(-c3ccccc3)n2)cc1 (stereo not drawn) 7.5%
O=C(Cc1ccccc1)Nc1ccccc1C(=O)N1CCN(Cc2ccccc2)CC1 2.5%
Cc1cccc(N=Cc2ccc([N+](=O)[O-])s2)c1 49.9%
COc1cc(C(=O)NC(NC(=S)Nc2ccc(C(C)=O)cc2)C(Cl)(Cl)Cl)cc(OC)c1OC (stereo not drawn) 3.5%
O=C(Nc1ccc2nn(-c3ccccc3)nc2c1)c1cc(I)ccc1Cl 3.4%
N#Cc1ccc(N=Cc2cccc(O)c2O)cc1 -1.9%
COc1ccc(C(=O)c2no[n+]([O-])c2C(=O)c2ccc(OC)cc2)cc1 -8.8%
CN(c1ccc(C(=O)N2CCCCC2)cc1)S(=O)(=O)c1ccccc1 2.4%
Cc1ccc(C)n1-c1cc(C(=O)O)cc(C(=O)O)c1 32.5%
CC1(C(=O)O)CCC(C(=O)N2CCOCC2)C1(C)C (stereo not drawn) -3.7%
O=C1CC(c2cccs2)CC2=C1C(c1ccsc1)Nc1ccccc1N2 (stereo not drawn) -0.1%
O=c1c2c3c(sc2n2c(=S)[nH]nc2n1-c1ccccc1)CCCCC3 1.2%
O=C(NN=C(C1CC1)C1CC1)c1cc2ccccc2cc1O 1.9%
Cc1ccc(NC(=O)Cn2nc(C)c3ccccc3c2=O)cc1F -2.5%
CCOc1ccccc1C=Nc1ccc(C(N)=O)cc1 -2.2%
CCCCNCCCOc1ccccc1CC -0.3%
COc1ccccc1N1C(=O)C2C3C=CC(O3)C2C1=O (stereo not drawn) -2.7%
N/C(=N\OC(=O)c1ccccc1I)c1cccnc1 -4%
CCOc1ccccc1C=Nc1cc(Cl)cc(Cl)c1 -0.8%
COc1cc(/C=N/Nc2nncc(=O)[nH]2)ccc1O -0.1%
CC(=O)Nc1ccc(N=Cc2ccc([N+](=O)[O-])s2)cc1 1.2%
O=C1OCCC1Sc1nc2ccccc2[nH]1 (stereo not drawn) -11%
COc1ccc(CCCc2nnc(SCC(=O)Nc3ncc(C)s3)o2)cc1 -9.2%
O=C(O)c1ccccc1NCN1C(=O)C2CC=C(Cl)CC2C1=O (stereo not drawn) 5.2%
O=c1c2ccccc2nc(-c2ccco2)n1-c1cccc2ccccc12 2.8%
Cc1ccc(C)c(S(=O)(=O)NCc2cccnc2)c1 -4.3%
O=C(Nc1cccc(-c2nc3ccccc3[nH]2)c1)c1ccco1 3.5%
O=C(CCC1CCCC1)Nc1cccc(F)c1 -0.4%

inhibition, active:
CCC(C)NC(=O)/C(=C\c1ccc(OC(C)=O)c(OC)c1)NC(C)=O (stereo not drawn) 97.1%
O=C1NN(c2ccccc2)C(=O)/C1=C/c1ccc(Br)o1 75.8%
Cc1ccc(C)c(S(=O)(=O)/N=C2\C=CC(=O)c3ccccc32)c1 63.5%
Cc1cc(I)c2c(c1)C1C=CCC1C(C(=O)O)N2 (stereo not drawn) 103%
O=C1C(Cl)=CC(=NS(=O)(=O)c2ccc(Cl)cc2)c2ccccc21 95.7%
O=C(O)c1cccc(-c2ccc(/C=N/Nc3ccc([N+](=O)[O-])cn3)o2)c1 51.1%
O=[N+]([O-])c1ccc(C=NC23CN4CN(CN(C4)C2)C3)s1 94.6%
